Test results taken from PubChem BioAssay (Tox21).
Unmarked numbers belong to inactive results. Records with an inconclusive call do not appear. The source made the active and inactive calls. Calls come from the whole dose curve; as a rule, active = well fitted curve in the direction sought with a large enough effect in the repeat runs; inconclusive = weak or mixed curves; inactive = no such curve, though single readings can be large; an effect the other way counts as inactive or inconclusive.

Tests used:
[1] = Caspase-3/7 induction in CHO-K1 cells by small molecules, qHTS cell viability counter screen (AID 1346979); note: nearly all actives have a fitted effect of over 35% in size; note: potency is the fitted concentration of half-maximal effect
Procedure, shortened: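 Multiplexed with Caspase-Glo 3/7 in CHO-K1 cells, this counter screen added CellTiter-Fluor after 16hr of compound exposure and recorded fluorescence 1hr later.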

[2] = Caspase-3/7 induction in CHO-K1 cells by small molecules, qHTS assay (AID 1346980); note: nearly all actives have a fitted effect of over 15% in size; note: potency is the fitted concentration of half-maximal effect
Procedure, shortened: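 Wild-type CHO-K1 cells exposed to compounds for 17hr at 37 C, 5% CO2. Caspase-3/7 activity then measured by Caspase-Glo 3/7 luminescence after 30min at room temperature.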

[3] = target: Cytochrome P450 2D6 (Homo sapiens) (UniProt P10635); test: Cytochrome P450 Family 2 Subfamily D Member 6 (CYP2D6) small molecule antagonists: luciferase reporter qHTS assay (AID 1671196); note: nearly all actives have a fitted effect of over 50% in size; note: potency is the fitted concentration of half-maximal effect; for activity change, negative = inhibition: series mostly up to about 120 µM
Procedure, shortened: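 Chemicals tested for interference with CYP2D6 activity; proluciferin substrate, NADPH regeneration, 1 h at room temperature, luminescent detection.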

[4] = target: Cytochrome P450 2C19 (Homo sapiens) (UniProt P33261); test: Cytochrome P450 Family 2 Subfamily C Member 19 (CYP2C19) small molecule antagonists: luciferase reporter qHTS assay (AID 1671197); note: nearly all actives have a fitted effect of over 65% in size; note: potency is the fitted concentration of half-maximal effect; for activity change, negative = inhibition: series mostly up to about 120 µM
Procedure, shortened: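 CYP2C19 P450-Glo, 1536-well qHTS. Cpd + enzyme/proluciferin substrate 10 min RT; + NADPH regen, 37C 1 h; stop with luciferin detection reagent, 20 min RT, luminescence (RLU). Pos ctrl ketoconazole.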

[5] = target: Cytochrome P450 2C9 (Homo sapiens) (UniProt P11712); test: Cytochrome P450 Family 2 Subfamily C Member 9 (CYP2C9) small molecule antagonists: luciferase reporter qHTS assay (AID 1671198); note: nearly all actives have a fitted effect of over 50% in size; note: potency is the fitted concentration of half-maximal effect; for activity change, negative = inhibition: series mostly up to about 120 µM
Procedure, shortened: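 P450-Glo proluciferin substrate with CYP2C9 enzyme; 10 min RT preincubation, then NADPH regeneration 1 h at 37C; luciferin detection reagent 20 min RT, luminescence in relative luminescence units.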

[6] = Caspase-3/7 induction in HepG2 cells by small molecules, qHTS cell viability counter screen (AID 1346981); note: series mostly up to about 92 µM; nearly all actives have a fitted effect of over 30% in size
Procedure, shortened: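 Treatment of HepG2 cells with DMSO-delivered compounds ran 16 hr at 37 C following a 5-hr pre-incubation of 2,000 cells/well. CellTiter-Fluor fluorescence, read after 1 hr, served as the viability measure in a qHTS format.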

[7] = target: Nuclear receptor subfamily 1 group I member 2 (Homo sapiens) (UniProt O75469); test: Human pregnane X receptor (PXR) small molecule agonists, qHTS assay (AID 1346982); note: nearly all actives have a fitted effect of over 35% in size; note: potency is the fitted concentration of half-maximal effect
Procedure, shortened: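 Stable HepG2 line reporting PXR-mediated CYP3A4 expression via luciferase. Treatment: 24 hr with compounds in DMSO at 37 C. Detection: ONE-Glo luminescence.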

[8] = target: Nuclear receptor subfamily 1 group I member 2 (Homo sapiens) (UniProt O75469); test: CYP3A4 induction through human pregnane X receptor (PXR) by small molecules, qHTS assay (AID 1346984); note: nearly all actives have a fitted effect of over 40% in size; note: potency is the fitted concentration of half-maximal effect
Procedure, shortened: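 After 24 h at 37C with compound, DPX-2 cells (HepG2, co-transfected PXR response element and CYP3A4 promoter-luciferase) got 3uM final P450-Glo Luciferin-IPA for 3 h; One-Glo luminescence followed.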

[9] = target: Nuclear receptor subfamily 1 group I member 2 (Homo sapiens) (UniProt O75469); test: Human pregnane X receptor (PXR) activation by small molecules, qHTS assay (AID 1346985); note: nearly all actives have a fitted effect of over 40% in size; note: potency is the fitted concentration of half-maximal effect
Procedure, shortened: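 DPX-2 cells (HepG2 co-transfected with a PXR response element and a CYP3A4-promoter luciferase construct) were seeded at 2,000 per well, rested 5 hr at 37C, then exposed to DMSO-dissolved compounds for 24 hr. Activation was read as luciferase luminescence.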

[10] = target: Nuclear receptor subfamily 1 group I member 2 (Rattus norvegicus) (UniProt Q9R1A7); test: Rat pregnane X receptor (rPXR) activation by small molecules, qHTS assay (AID 1346983); details: rPXR luciferase reporter cells, One-Glo luminescence, 24 h; hits give high values; note: nearly all actives have a fitted effect of over 20% in size
Procedure, shortened: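 Cell-based rPXR activation assay: rPXR cells, 2,000 per well, rested 5hr at 37 C, then exposed to compounds in DMSO for 24 hr at 37 C. Luciferase activity read by One-Glo luminescence after 30 min at room temperature.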
% is set by controls: 0 for no effect and ±100 for the full control effect.

Chain of Cytochrome P450 2D6 (Homo sapiens) (P10635 whole entry, looked up): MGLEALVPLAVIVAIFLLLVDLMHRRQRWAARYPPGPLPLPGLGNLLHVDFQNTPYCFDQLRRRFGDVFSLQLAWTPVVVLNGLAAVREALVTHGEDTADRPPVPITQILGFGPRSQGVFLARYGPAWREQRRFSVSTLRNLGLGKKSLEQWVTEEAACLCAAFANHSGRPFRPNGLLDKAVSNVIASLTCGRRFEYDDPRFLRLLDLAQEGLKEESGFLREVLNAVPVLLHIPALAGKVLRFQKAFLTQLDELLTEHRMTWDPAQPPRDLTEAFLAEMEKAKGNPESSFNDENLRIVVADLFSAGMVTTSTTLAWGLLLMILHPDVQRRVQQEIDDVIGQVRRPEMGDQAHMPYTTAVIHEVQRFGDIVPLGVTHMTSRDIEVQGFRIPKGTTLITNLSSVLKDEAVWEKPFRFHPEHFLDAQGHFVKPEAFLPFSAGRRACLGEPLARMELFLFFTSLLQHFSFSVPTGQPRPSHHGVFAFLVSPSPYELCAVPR
Chain of Cytochrome P450 2C19 (Homo sapiens) (P33261 whole entry, looked up): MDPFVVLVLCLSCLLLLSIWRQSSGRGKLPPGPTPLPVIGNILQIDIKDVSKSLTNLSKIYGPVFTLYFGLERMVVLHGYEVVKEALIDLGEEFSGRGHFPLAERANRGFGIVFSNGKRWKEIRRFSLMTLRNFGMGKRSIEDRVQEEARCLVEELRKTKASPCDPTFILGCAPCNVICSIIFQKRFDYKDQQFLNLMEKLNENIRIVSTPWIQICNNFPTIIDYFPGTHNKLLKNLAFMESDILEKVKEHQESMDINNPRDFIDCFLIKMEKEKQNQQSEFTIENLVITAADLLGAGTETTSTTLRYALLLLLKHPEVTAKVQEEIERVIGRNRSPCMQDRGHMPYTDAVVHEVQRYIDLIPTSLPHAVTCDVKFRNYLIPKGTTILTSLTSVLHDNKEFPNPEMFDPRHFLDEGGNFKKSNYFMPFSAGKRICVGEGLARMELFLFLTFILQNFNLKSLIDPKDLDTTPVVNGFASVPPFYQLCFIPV
Chain of Nuclear receptor subfamily 1 group I member 2 (Rattus norvegicus) (Q9R1A7 whole entry, looked up): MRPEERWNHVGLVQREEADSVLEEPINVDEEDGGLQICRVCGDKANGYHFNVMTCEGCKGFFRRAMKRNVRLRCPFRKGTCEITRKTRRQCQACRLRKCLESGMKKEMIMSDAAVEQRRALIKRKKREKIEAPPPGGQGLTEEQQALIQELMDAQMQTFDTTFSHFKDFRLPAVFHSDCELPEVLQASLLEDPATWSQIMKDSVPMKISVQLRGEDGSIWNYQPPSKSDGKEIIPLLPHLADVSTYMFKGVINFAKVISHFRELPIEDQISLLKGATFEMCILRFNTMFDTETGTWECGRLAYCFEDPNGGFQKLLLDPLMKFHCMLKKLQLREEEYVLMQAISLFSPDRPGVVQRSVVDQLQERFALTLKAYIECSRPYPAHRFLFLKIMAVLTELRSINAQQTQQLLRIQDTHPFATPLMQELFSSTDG
Chain of Nuclear receptor subfamily 1 group I member 2 (Homo sapiens) (O75469 whole entry, looked up): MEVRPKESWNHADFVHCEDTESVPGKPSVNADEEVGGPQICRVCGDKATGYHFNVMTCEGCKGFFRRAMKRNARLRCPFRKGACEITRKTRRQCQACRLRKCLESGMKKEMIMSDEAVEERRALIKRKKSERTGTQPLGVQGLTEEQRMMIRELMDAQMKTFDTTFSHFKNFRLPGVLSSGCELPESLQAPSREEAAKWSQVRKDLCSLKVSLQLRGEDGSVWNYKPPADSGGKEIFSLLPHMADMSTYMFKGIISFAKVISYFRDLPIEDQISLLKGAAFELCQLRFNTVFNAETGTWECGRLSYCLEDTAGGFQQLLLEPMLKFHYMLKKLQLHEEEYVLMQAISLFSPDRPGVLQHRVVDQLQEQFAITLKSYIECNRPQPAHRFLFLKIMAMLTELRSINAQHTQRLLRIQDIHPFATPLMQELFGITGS
Chain of Cytochrome P450 2C9 (Homo sapiens) (P11712 whole entry, looked up): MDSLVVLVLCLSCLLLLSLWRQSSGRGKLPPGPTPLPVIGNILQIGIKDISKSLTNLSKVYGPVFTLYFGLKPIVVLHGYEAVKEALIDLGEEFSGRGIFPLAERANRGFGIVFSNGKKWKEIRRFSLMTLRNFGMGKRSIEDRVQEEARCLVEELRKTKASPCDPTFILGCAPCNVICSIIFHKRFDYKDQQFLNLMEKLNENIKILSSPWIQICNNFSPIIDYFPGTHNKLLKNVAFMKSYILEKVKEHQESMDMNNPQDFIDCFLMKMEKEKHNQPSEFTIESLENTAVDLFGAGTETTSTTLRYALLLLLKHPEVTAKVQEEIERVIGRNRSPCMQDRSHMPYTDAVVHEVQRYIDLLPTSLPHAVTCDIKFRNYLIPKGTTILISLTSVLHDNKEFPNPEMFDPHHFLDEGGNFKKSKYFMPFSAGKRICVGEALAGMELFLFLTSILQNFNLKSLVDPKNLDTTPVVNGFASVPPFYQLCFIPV

With `CCO[C@@H]1O[C@H](C(COCc2ccccc2)OCc2ccccc2)[C@H](OCc2ccccc2)[C@H]1O` (some centres undefined) the Potency [1] was 29.8 µM (active), the Potency [2] was “inactive” and the Potency [3] was 38.9 µM (active). The Potency [4] was 4.9 µM (active) and the Potency [5] was 8.71 µM (active).
In the case of `C=CC(=O)OCCOC(=O)C=C`, the Potency [2] is reported as “inactive”, the Potency [6] is reported as “inactive” and the Potency [7] is reported as “inactive”. For the same compound, the Potency [3] was “inactive”, the Potency [4] was “inactive” and the Potency [5] was “inactive”.
For `Sc1nc2ccccc2s1`, the Potency [6] was “inactive”, the Potency [7] was 54.5 µM (active) and the Potency [4] was 7.96 µM (active).
With `C#C[C@]1(OC(C)=O)CC[C@H]2[C@@H]3CCC4=C/C(=N/O)CC[C@@H]4[C@H]3CC[C@@]21CC` the Potency [2] was “inactive”, the Potency [6] was “inactive” and the Potency [7] was 29.8 µM (active). For the same compound, the Potency [8] was “inactive”, the Potency [9] was 7.94 µM (active) and the Potency [3] was 27.5 µM (active). For the same compound, the Potency [4] was 4.36 µM (active) and the Potency [5] was 11 µM (active).
With `CCc1oc2ccccc2c1C(=O)c1cc(I)c(O)c(I)c1` the Potency [2] was “inactive”, the Potency [6] was “inactive” and the Potency [7] was “inactive”. The max activation [10] was -8.05%, the Potency [8] was 25.1 µM (active) and the Potency [5] was 1.38 µM (active).
`COc1cc2nc(N3CCN(C(=O)c4ccco4)CC3)nc(N)c2cc1OC` showed a caspase-3/7 activation [2] of 0.614% [at 19 µM], an activity change, negative = cytotoxicity [6] of -12% [at 19 µM] and an activation [7] of 6.3% [at 19 µM]. It also gave an activity change, negative = inhibition [3] of -17.8% [at 23.6 µM], an activity change, negative = inhibition [4] of 16.3% [at 23.6 µM] and an activity change, negative = inhibition [5] of 1.12% [at 23.6 µM].
In the case of `OCCN1CCN(CCCN2c3ccccc3Sc3ccc(C(F)(F)F)cc32)CC1`, the Potency [1] is reported as 29.8 µM (active) and the Potency [7] is reported as “inactive”.
With `O=c1[nH]c2ccccc2n1CCCN1CCN(C(c2ccccc2)c2ccccc2)CC1` the Potency [2] was “inactive”, the Potency [7] was 4.22 µM (active) and the Potency [5] was 17.4 µM (active).
With `Cc1cc(=O)oc2cc(O)cc(O)c12` the Potency [2] was “inactive”, the Potency [7] was 61.3 µM (active) and the Potency [3] was “inactive”.
With `CCCCCCCCCCCCOC(=O)c1ccc(O)cc1` the Potency [2] was 61.6 µM (active), the Potency [7] was 27.5 µM (active) and the Potency [3] was 11.3 µM (active). The Potency [4] was 4.02 µM (active) and the Potency [5] was 4.52 µM (active).
In the case of `Nc1cc(Cl)c(O)c(Cl)c1`, the Potency [2] is reported as “inactive”, the Potency [6] is reported as “inactive” and the Potency [3] is reported as 15.9 µM (active). The Potency [4] was 20 µM (active) and the Potency [5] was 28.3 µM (active).
In the case of `Cc1cc(C)c(/C=C2\C(=O)Nc3ccccc32)[nH]1`, the Potency [1] is reported as “inactive”, the Potency [7] is reported as “inactive” and the max activation [10] is reported as -0.232%. For the same compound, the Potency [3] was “inactive”, the Potency [4] was 7.76 µM (active) and the Potency [5] was 11 µM (active).
In the case of `CCCCCC/C=C\CCCCCCCC(=O)O`, the Potency [2] is reported as “inactive”, the Potency [6] is reported as “inactive” and the Potency [7] is reported as “inactive”. For the same compound, the Potency [3] was “inactive”, the Potency [4] was 50.2 µM (active) and the Potency [5] was 71 µM (active).
With `CCCCN(CCCC)CC(O)c1cc(Cl)cc2c1-c1ccc(Cl)cc1/C2=C/c1ccc(Cl)cc1` (centres undefined) the Potency [1] was 26.6 µM (active), the Potency [8] was 10 µM (active) and the Potency [9] was 11.2 µM (active). The Potency [3] was 0.49 µM (active), the Potency [4] was 17.4 µM (active) and the Potency [5] was 17.4 µM (active).
With `CC(C)(C)c1ccc(C(O)CCCN2CCC(C(O)(c3ccccc3)c3ccccc3)CC2)cc1` (centres undefined) the Potency [1] was 11.9 µM (active), the Potency [7] was “inactive” and the Potency [4] was “inactive”.
In the case of `Cl[Si](Cl)(c1ccccc1)c1ccccc1`, the Potency [1] is reported as “inactive”, the Potency [2] is reported as “inactive” and the Potency [4] is reported as 20.5 µM (active). The Potency [5] was 23 µM (active).
In the case of `Cc1cc(C(C#N)c2ccc(Cl)cc2)c(Cl)cc1NC(=O)c1cc(I)cc(I)c1O` (centres undefined), the Potency [2] is reported as “inactive”, the max activation [10] is reported as -15.9% and the Potency [8] is reported as “inactive”. The Potency [9] was “inactive”, the Potency [3] was “inactive” and the Potency [4] was 8.71 µM (active). For the same compound, the Potency [5] was 17.4 µM (active).
